Screening data from PubChem BioAssay.
HGIII-sPLA2 inh – Blocks human group III sPLA2 activity; Q9NZ20; inhibition, % at 12.2 µM; QFRET BODIPY PC-A2 liposome hydrolysis, fluorescence; 370,000 tested, 0.56% active;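 active = inhibition above mean plus 3 SD of compounds lying within the high and low control bounds, cut at about 19% in these data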;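 also: 0% = median of test compound wells and 100% = no enzyme DMSO wells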
Target sequence (Q9NZ20 whole entry, looked up): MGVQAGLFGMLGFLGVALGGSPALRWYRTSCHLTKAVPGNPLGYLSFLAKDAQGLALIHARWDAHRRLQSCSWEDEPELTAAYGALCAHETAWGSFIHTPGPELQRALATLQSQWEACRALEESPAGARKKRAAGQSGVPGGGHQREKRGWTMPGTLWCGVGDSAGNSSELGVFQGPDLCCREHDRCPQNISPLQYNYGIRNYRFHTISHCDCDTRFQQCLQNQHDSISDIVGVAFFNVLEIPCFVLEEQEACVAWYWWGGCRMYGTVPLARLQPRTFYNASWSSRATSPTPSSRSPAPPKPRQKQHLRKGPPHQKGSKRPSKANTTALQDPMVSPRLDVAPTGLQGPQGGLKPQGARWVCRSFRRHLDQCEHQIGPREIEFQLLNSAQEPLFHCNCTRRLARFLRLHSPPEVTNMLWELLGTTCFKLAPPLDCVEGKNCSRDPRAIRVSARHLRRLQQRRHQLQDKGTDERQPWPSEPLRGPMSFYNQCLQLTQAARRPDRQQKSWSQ
Efflux pump mplx – blocks antifungal efflux pumps in multiplex yeast assay. AID 485275. inhibition, % at 10 µM. S. cerevisiae Candida pump triplex, Nile Red efflux. 330,000 tested, 0.44% active;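 active = plate passing quality check with inhibition over a set limit, or well fluorescence over plate mean plus 4 SD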;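 also: Nile Red retained in pooled yeast measured as flow cytometry median fluorescence; 0% = buffer negative control and 100% = Enniatin B positive control; higher means more Nile Red kept so more efflux inhibition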
Mot1-301 SUMO – blocks SUMOylation pathway, rescuing yeast Mot1-301 growth; AID 2716; S. cerevisiae Mot1-301 growth rescue, ATP luminescence, 38.5C; percent above DMSO median, 100 means doubled; 320,000 tested, 1% active; growth rescue, % at 18.8 µM;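 active = every valid replicate shows activation above 250% relative to neutral control wells; inactive = the rest, any valid replicate at or below 250%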;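 also: OY570 slx delta 5 strain wells were the positive control but not used for scaling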
SKN-1 inh – blocks SKN-1 activity in C. elegans | 360,000 tested, 0.49% active | C. elegans VP596 Pgst-4::GFP/RFP ratio, acrylamide-induced, 24 h | inhibition, % at 21.8 µM;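 active = interference check ratio from 0.5 to 1.5 plus GFP to RFP signal ratio inhibition reaching or exceeding a fixed threshold, cut at about 30% in these data, passing the limit was not always enough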
hGIII sPLA2 conf – human GIII-sPLA2 inhibition, confirmation. shares compounds with HGIII-sPLA2 inh. recombinant hGIII-sPLA2, BODIPY PC-A2 QFRET fluorescence. inhibition, % at 12.2 µM. 2,000 tested, 34% active. AID 743280;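 active = mean inhibition across triplicates above the hit cutoff set in the earlier primary screen, cut at about 19% in these data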;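 also: 0% = enzyme with DMSO and 100% = DMSO wells lacking enzyme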
BODIPY interf – optically interferes with 535nm fluorescence in sPLA2 counter-screen; shares compounds with HGIII-sPLA2 inh; BODIPY FL product fluorescence interference, QFRET; inhibition, % at 12.2 µM; 2,000 tested, 8.5% active;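 active = average inhibition above the solvent-only control mean plus 3 SD, cut at about 6% in these data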;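 also: 0% = DMSO with substrate plus product and 100% = DMSO with substrate alone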
Numbers without * were called inactive. In the library only some 2.2% were active in any assay of this set; here they are far more common.

Cc1ccccc1NC(=O)Nc1nc(C(N)c2ccccc2)cs1 (configuration not stated) was read as HGIII-sPLA2 inh 22*, SKN-1 inh 1, hGIII sPLA2 conf 1 and BODIPY interf -3.
For O=C(NNc1nc(-c2ccc(Br)cc2)cs1)c1ccco1 the results were HGIII-sPLA2 inh 46*, Efflux pump mplx 0, Mot1-301 SUMO 8, SKN-1 inh -16, hGIII sPLA2 conf 45* and BODIPY interf 12*.
`COc1ccc2c(c1)C(=O)N1[C@H]3c4cc(Br)ccc4OC[C@@H]3[C@H](c3ccccc3)[C@]1(C)C(=O)N2` gave Efflux pump mplx 0, Mot1-301 SUMO 22 and SKN-1 inh 11.
For C/C(=C\C(=O)c1ncc(C(F)(F)F)cc1Cl)N(C)C the results were HGIII-sPLA2 inh 3, Efflux pump mplx 0, Mot1-301 SUMO -15 and SKN-1 inh 4.
`CCOC(=O)C1=C(C)NC(=O)NC1c1ccc(N(CC)CC)cc1` (configuration not stated) gave HGIII-sPLA2 inh 20*, Efflux pump mplx 0, Mot1-301 SUMO 5, SKN-1 inh 10, hGIII sPLA2 conf 7 and BODIPY interf -5.
Screening CCCCCCN1CCS(=O)(=O)N(Cc2ccc(F)cc2)C(C(=O)OC)C1 (configuration not stated) returned HGIII-sPLA2 inh 11.
CN(C(=O)c1cnccn1)c1c(N)n(Cc2ccccc2)c(=O)[nH]c1=O was read as HGIII-sPLA2 inh 7, Efflux pump mplx 0, Mot1-301 SUMO -1 and SKN-1 inh 5.
Cc1ccc(S(=O)(=O)NCC(C)n2cncn2)cc1C (configuration not stated) was read as HGIII-sPLA2 inh 20*, Efflux pump mplx 0, Mot1-301 SUMO 1, SKN-1 inh 4, hGIII sPLA2 conf -3 and BODIPY interf 1.
For COc1ccc(Cl)cc1C(=O)NNC(=O)c1cccc(S(=O)(=O)N(C)C)c1 the results were HGIII-sPLA2 inh 22*, Efflux pump mplx 0, Mot1-301 SUMO -8, SKN-1 inh -2, hGIII sPLA2 conf -8 and BODIPY interf -6.
S=c1[nH]nc(Cc2cccc3ccccc23)o1 was read as HGIII-sPLA2 inh 24*, Efflux pump mplx 0, Mot1-301 SUMO 103, SKN-1 inh -2, hGIII sPLA2 conf 14 and BODIPY interf 3.
COC(=O)C1(C(=O)OC)c2ncccc2N(S(=O)(=O)c2ccc(C)cc2)C1CC(=O)c1ccccc1 (configuration not stated) was read as HGIII-sPLA2 inh -4 and SKN-1 inh 13.
`Cc1ccc(OC(=O)c2sc(Cl)nc2C)cc1C` gave HGIII-sPLA2 inh 21*, Efflux pump mplx 0, Mot1-301 SUMO -1, SKN-1 inh 15, hGIII sPLA2 conf 0 and BODIPY interf -6.
`COCC1=C(C(=O)OC)C(c2ccco2)n2ncnc2N1` (configuration not stated) gave HGIII-sPLA2 inh 3, Efflux pump mplx 0, Mot1-301 SUMO -32 and SKN-1 inh -6.
Screening O=C(Nc1ccn(CCCNCc2ccccn2)c(=O)n1)OCc1ccccc1 returned HGIII-sPLA2 inh 21*, SKN-1 inh -13, hGIII sPLA2 conf 6 and BODIPY interf -16.
Screening Cc1c(OCC(=O)N2C[C@H]3C[C@@H](C2)c2cccc(=O)n2C3)ccc2c3c(c(=O)oc12)CCCC3 returned HGIII-sPLA2 inh 4, Efflux pump mplx 0, Mot1-301 SUMO 214 and SKN-1 inh 4.
For COC(=O)c1cnc(Nc2nc(C(N)Cc3ccc(OC)cc3)cs2)nc1C(F)(F)F (configuration not stated) the results were HGIII-sPLA2 inh 14 and SKN-1 inh 20.
Screening CCc1ccccc1NC(=O)Cn1cccc1C1=NC(c2ccccc2)CO1 (configuration not stated) returned HGIII-sPLA2 inh 6, Efflux pump mplx 0, Mot1-301 SUMO 1 and SKN-1 inh 11.
`CCc1ccc(NC(=S)Nc2ccc3cn[nH]c3c2)cc1` gave HGIII-sPLA2 inh 19*, Efflux pump mplx 0, Mot1-301 SUMO 1, SKN-1 inh 6, hGIII sPLA2 conf 11 and BODIPY interf -6.
For Cc1ccc(NC(=O)CN2CCc3cc4c(cc3C2C)OCCCO4)cc1 (configuration not stated) the results were HGIII-sPLA2 inh -5, Efflux pump mplx 0, Mot1-301 SUMO 5 and SKN-1 inh -8.
